# Test results published in PubChem BioAssay AID651635 (National Center for Advancing Translational Sciences (NCATS), 2012).
# Hit rate of the full screen: of about 400,000 compounds, about 1,900 (0.47%) were called active. Another 14% or so got no clear call; they are omitted. This is one part of a sample in which actives are shown more often than they occur. The call rests on the fitted dose curve; in most records, active means well fitted cell-killing curve with a large enough effect; inconclusive means small, poorly fitted or top-dose-only effect, or effect the other way; inactive means no such curve, though single readings can be large or run the other way.
# Assay: Viability Counterscreen for Primary qHTS for Inhibitors of ATXN expression; further: nearly all actives have a fitted effect of over 40% in size
# Conditions: S2 cells (HEK-293 line with an ATXN2-luciferase reporter) viability, CellTiter-Fluor protease fluorescence, 24 h; series mostly up to 56.7 µM; activity change, negative = cytotoxicity: at the top concentration
# Potency means the concentration at half of the fitted maximal effect.
Compound,"activity change, negative = cytotoxicity",Potency
CCCOc1ccc(F)cc1-c1cc(C(=O)NCc2ccc(F)cc2)[nH]n1,-12.6% (inactive),
COc1ccccc1OCCNCC(O)COc1cccc2[nH]c3ccccc3c12 (configuration not stated),,28.2 µM (active)
O=C(c1cn(CC2CCCN(Cc3cc4ccccc4s3)C2)nn1)N1CCCC1 (configuration not stated),-16.3% (inactive),
CCOC(=O)C1=C(c2ccc(OC)cc2)C(=O)c2ccccc2C1=O,,6.31 µM (active)
COC(=O)c1ccc2c(c1)N(CC(=O)Nc1ccc(C)c(C)c1)C(=O)c1ccccc1S2,-26.8% (inactive),
CCc1nc2c(OCc3ccc(Cl)cc3Cl)cccn2c1N(C)C(=O)C(C)C,,22.4 µM (active)
Cc1cccc(C(=O)Nc2ccc(S(=O)(=O)N3CCCCC3c3cccnc3)cc2)c1 (configuration not stated),,14.1 µM (active)
O=C(/C=C/Sc1ncn[nH]1)c1ccc(Cl)cc1,,25.1 µM (active)
COc1ccc(CS(=O)/C(Cl)=C(/Cl)C(=O)Nc2ccc(OC)nc2)cc1 (configuration not stated),,1.89 µM (active)
O=C(OCCN1CCOCC1)c1cccnc1Nc1cccc(C(F)(F)F)c1,-5.42% (inactive),
FC(F)(F)c1cccc(-c2cn[nH]c2C2CCCN(Cc3cccn3-c3ccccn3)C2)c1 (configuration not stated),-20.2% (inactive),
O=C(NCCN1CCOCC1)c1cnn(-c2nccc(-c3cccs3)n2)c1C1CC1,-8.87% (inactive),
Oc1[nH]c2ccccc2c1N=Nc1c(F)c(F)c(F)c(F)c1F,-34.7% (inactive),
CCC1CN(CCNC(=O)c2ccsc2)Cc2cc(OC)ccc2O1 (configuration not stated),-8.37% (inactive),
CC[C@H](C)CCCCC(=O)N[C@@H](CCN)C(=O)N[C@H](C(=O)N[C@@H](CCN)C(=O)N[C@H]1CCNC(=O)[C@H]([C@@H](C)O)NC(=O)[C@H](CCN)NC(=O)[C@H](CCN)NC(=O)[C@H](CC(C)C)NC(=O)[C@@H](CC(C)C)NC(=O)[C@H](CCN)NC1=O)[C@@H](C)O,-1.3% (inactive),
COc1ccc(NC(=O)C2(C)Cc3c(-c4cccc(NC(C)=O)c4)ccnc3O2)cc1OC (configuration not stated),-26.5% (inactive),
CC(C)(c1ccccc1)c1ccc(OCCN2CCCC2)cc1,,inactive
COc1cc(C(=O)N2CCC(c3ccncc3)CC2)cc(OC)c1OC,-4.24% (inactive),
c1ccc(C[C@H]2CNCCN2CCC23CC4CC(CC(C4)C2)C3)cc1,,31.6 µM (active)
Cc1cc2nc(C)n(CCCNC(=O)Nc3ccccc3)c2cc1C,-11.2% (inactive),
COC(=O)c1nn(-c2cccc(Cl)c2)ccc1=O,5.56% (inactive),
COC(=O)c1c(C)c(C)nc(N)c1C#N,-3.55% (inactive),
CC1CN(C(=O)c2ccc([N+](=O)[O-])s2)CC(C)O1 (configuration not stated),-21.9% (inactive),
COc1ccccc1-c1ccnc(-n2ncc(C(=O)NCCc3ccncc3)c2C)n1,-6.5% (inactive),

Compound,"activity change, negative = cytotoxicity",Potency
COc1ccccc1C1CN(Cc2ccccc2O)Cc2ccccc2O1 (configuration not stated),-9.48% (inactive),
CCCS(=O)(=O)NCc1c(C)ncc2c1CCN(C(=O)c1ccc(F)c(F)c1)C2,-6.2% (inactive),
CSc1nnc(NC(=O)c2nc(S(=O)(=O)Cc3ccc(C)cc3)ncc2Cl)s1,,12.6 µM (active)
CCOC(=O)N1CCN(S(=O)(=O)c2ccc(OC)cc2)CC1,,inactive
CCc1nc2c(OCc3ccc(F)c(F)c3)cccn2c1N(C)C(=O)c1ccco1,-26% (inactive),
CCc1nc2c(OCCOc3ccccc3)cccn2c1N(C=O)Cc1ccc(OC)cc1,-32% (inactive),
COc1ccc2nc(-c3ccccn3)ccc2c1,-31.3% (inactive),
Cn1nccc1C(=O)NCC1CCC2(CCN(Cc3c(O)ccc4ccccc34)CC2)O1 (configuration not stated),-8.44% (inactive),
CCC1(C2CCN(Cc3cccnc3)CC2)NC(=O)N(CC2COc3ccccc3O2)C1=O (configuration not stated),-2.28% (inactive),
CCOc1ccc(NC(=O)CSc2nc3ccccc3c(=O)n2Cc2cccs2)cc1,-15.2% (inactive),
CCC(CO)Oc1cc(NC(=O)c2ccc(Cl)cc2)c2ncn(C(C)C)c2c1 (configuration not stated),-15.2% (inactive),
COC(=O)c1ccc2nc(-c3ccc(OC)c(OC)c3)c(Cc3ccccc3)n2c1,-38.4% (inactive),
CCc1nc2c(OCc3cccc(OC)c3)cccn2c1N(C)C(=O)C(C)C,-8.7% (inactive),
CCC1CN(CCNC(=O)c2cccc(C)n2)Cc2cc(OC)ccc2O1 (configuration not stated),-11.5% (inactive),
Cc1ccc2nc(NC(=O)c3nc(SCc4ccccc4F)ncc3Cl)sc2c1,-29.2% (inactive),
CO/N=C(\C(=O)N[C@@H]1C(=O)N2C(C(=O)O)=C(C[N+]3(C)CCCC3)CS[C@H]12)c1csc(N)n1,-14.3% [at 25.4 µM] (inactive),
COc1cc(C)c(CN2CCc3nnc(C(C)NC(=O)c4cccnc4)n3CC2)cc1C (configuration not stated),-8.61% (inactive),
CCOc1ccc(NC(=O)CSc2nncn2C)cc1,21.1% (inactive),
O=C(NCC1Cc2cc(F)cc(-c3cnccn3)c2O1)C1COc2ccccc2O1 (configuration not stated),-9.12% (inactive),
O=C1/C(=C\c2ccc([N+](=O)[O-])cc2)CS(=O)(=O)C/C1=C/c1ccc([N+](=O)[O-])cc1,,2.67 µM (active)
CCOC(=O)[C@]12CCC=C1N(Cc1cccc3ccccc13)C(=O)[C@H](CC(=O)NCc1cccc(C(F)(F)F)c1)C2,-37.5% (inactive),
Cc1cccc(CNC(=O)c2cnn(-c3nccc(-c4ccccc4F)n3)c2C2CC2)n1,-6.63% (inactive),
CCOC(=O)[C@]12CCC=C1N(CCC1=CCCCC1)C(=O)[C@H](CC(=O)NCc1ccc(C)o1)C2,-38% (inactive),
